This is a sample that favours compounds with a hit; in the whole collection about 2.3% have one here.
TGFb SMAD3 inh = TGF-b pathway inhibition; HepG2 CAGA-GFP TGF-b/SMAD3 reporter, GFP fluorescence, 18 h; TGF-beta stimulated, 500 pg/mL final; Potency, µM (doses to about 46.1 µM), inactives show top-dose activity, negative = inhibition, hits mostly inhibitors; hit rate 1.2% among 410,000; also: % is scaled to controls: 0 for no effect and ±100 for the full control effect; nearly all actives have a fitted effect of over 65% in size
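Inhibition of TGF-beta-driven CAGA-GFP reporter expression in HEPG2 cells is measured by cellular GFP fluorescence after 18 h stimulation with 500 pg/mL recombinant TGF-beta in 1% FBS medium at 37 degrees C.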
ATXN2 expr inh = ATXN2 expression inhibition; AID 1745845; Potency, µM (titrated, usually from 57 µM), without a hit: at the highest dose activity change, negative = inhibition, most hits filed as inhibitors; HEK-293 ATXN2-luciferase reporter, luminescence, 24 h; hit rate 0.72% among 360,000; also: % is scaled to controls: 0 for no effect and ±100 for the full control effect; nearly all actives have a fitted effect of over 55% in size
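qHTS (up to 57 uM final) was run with 24 h compound exposure of reporter cells at 37 °C. Each well was multiplexed: SteadyGlo luminescence measured ATXN2-luciferase expression after a fluorogenic Gly-Phe-AFC viability readout (25 uM final).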
HepG2 viability = kills HepG2 cells in TGF-b inhibitor counter-screen; HepG2 CAGA-GFP viability, ATP luminescence, 18 h; Potency, µM (top dose mostly 46.1 µM), inactives show top-dose activity change, negative = cytotoxicity, actives largely listed as cytotoxic; hit rate 0.76% among 410,000; AID 588856
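CellTiter-Glo luminescence gave cytotoxicity after 18 hours at 37 degrees C. The cells were HepG2 CAGA-GFP in 1% FBS DMEM, stimulated with 500 pg/mL TGF-beta after compound addition. %Activity was normalised to no-cell wells (complete cell-killing) and DMSO (no toxicity), and curves were fitted and classified.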
S2 tox = cell viability loss in ATXN counter-screen; S2 cells (HEK-293 line with an ATXN2-luciferase reporter) viability, CellTiter-Fluor protease fluorescence, 24 h; Potency, µM (titrated, usually from 56.7 µM), most hits filed as cytotoxic; hit rate 0.49% among 400,000; AID 651635; also: nearly all actives have a fitted effect of over 40% in size
Starred values were filed as active, the others as inactive; i = inactive; ? = inconclusive; . = no result given; ! = a repeat was not active. Calls follow the shape of the dose curve; as a rule, active = well fitted curve in the direction sought with a large enough effect; inconclusive = small, poorly fitted or top-dose-only effect, or another doubt; inactive = no such curve, though single readings can be large; an effect the other way counts as inactive or inconclusive. Potency is read from the fitted curve at half-maximal effect.

SMILES	TGFb SMAD3 inh	ATXN2 expr inh	HepG2 viability	S2 tox
Cc1ccccc1CN1CCCOCCS1(=O)=O	-2.6%	3.4%	-0.7%	i
CCCCn1c(=O)[nH]c(=O)c2c1nc(Cn1ncc(Cl)c(Cl)c1=O)n2CCC	6.31µM*	?	11.2µM*	?
CC(C)c1ccc(CNCCSc2nnnn2C)cc1	15.8%	1.5%	-1.1%	i
Cc1sc2ncnc(Sc3nnnn3-c3ccccc3)c2c1C	12.6µM*!	15.8µM*	10µM*!	31.6µM*
COc1ccc(NS(=O)(=O)c2ccc(Cl)c(N)c2)cc1Br	?	4.4%	-24.3%	i
CC1=C(CO)C(=O)O[C@@H]([C@@H](C)[C@H]2CC[C@H]3[C@@H]4C[C@H]5O[C@]56[C@@H](O)C=CC(=O)[C@]6(C)[C@@H]4CC[C@]23C)C1	.	3.06µM*	.	.
Cc1c(C(=O)NCCN2CCOCC2)cnn1-c1nccc(-c2cc3ccccc3o2)n1	.	.	.	i
Cc1cccc2cc(/C=N/NC(=O)c3ccccc3O)c(Cl)nc12	10µM*	-22.5%	-32.1%	?
C#CCOCCOCCOCCNc1nc(N2CCN(C(=O)CCCCCCCCCCNC(=O)[C@H](CCCCN)n3cc(CCO)nn3)CC2)nc(N2CCN(C(=O)CCCCCCCCCCNC(=O)[C@H](CCCCN)n3cc(CCO)nn3)CC2)n1	?	-8.2%	-23.7%	?
C=CC[C@@H](CC(=O)N[C@@H](CO)Cc1ccccc1)C(=O)N[C@@H](COC(=O)[C@@H](CC=C)CC(=O)OC(C)(C)C)Cc1c[nH]c2ccccc12	?	-21.6%	-21.3%	?
Nc1ccccc1Oc1ccc2ccccc2c1	15.8µM*	.	-35.3%	i
COc1ccccc1NS(=O)(=O)c1cc(NC(=O)c2ccc(Cl)nc2)ccc1Cl	?	20µM*	-25.6%	?
c1ccc(N/N=C2\CCCc3ccccc32)nc1	0.0%	-30.9%	-19.3%	i
O=C(NCc1ccccc1)[C@H](Cc1ccccc1)NC(=O)[C@@H]1O[C@@H]1C(=O)NCCc1ccc(O)cc1	.	2.1%	.	.
COc1cc(=O)n2c(c1C(=O)N(C)Cc1nonc1C)CCN(C(=O)c1cc(C)ccc1C)CC2	.	.	.	i
O=C(NCC(O)CO)c1c(I)c(C(=O)NCC(O)CO)c(I)c(N(CCO)C(=O)CO)c1I (centres undefined)	.	-5.0%	.	i
Cc1[nH]n(-c2ccccc2)c(=O)c1C(c1ccccc1C(=O)O)c1c(C)[nH]n(-c2ccccc2)c1=O	-2.7%	-3.0%	5.8%	i
Cc1ccc(C(C)C)c(OCc2ccc(C(=O)N/N=C/c3cccc(O)c3O)cc2)c1	?	2.99µM*	-36.5%	i
O=C(Nc1ccccc1N1CCOCC1)c1cnccn1	6.1%	.	-2.7%	i
C#CCOCCOCCOCCNc1nc(N2CCN(C(=O)CCCCCCCCCCNC(=O)Cn3cc(C[C@@H](C)O)nn3)CC2)nc(N2CCN(C(=O)CCCCCCCCCCNC(=O)[C@H](CCCCN)n3cc(C[C@@H](C)CC)nn3)CC2)n1	?	25.1µM*	12.6µM*	20µM*
CN(Cc1ccc(Cl)s1)C(=O)CCl	7.08µM*	13.4µM*	-63.0%	.
COc1ccc2c(c1)c[n+](C)c1c3cc(OC)c(OC)cc3ccc21	.	17.8µM*	.	?
OCCN1C[C@H](O)[C@@H](O)[C@H](O)[C@@H]1CO	.	11.9%	.	.
Cc1ccc(NS(=O)(=O)c2ccc(Cl)c(NC(=S)NC(=O)C3CCCCC3)c2)cc1Cl	?	?	11.2µM*	?
CCCCNC(=O)[C@@H]1CC=C[C@@H]2CCN(Cc3ccc(Cl)c(Cl)c3)C(=O)[C@@H]21	7.94µM*	-23.6%	-27.0%	?
SMILES	TGFb SMAD3 inh	ATXN2 expr inh	HepG2 viability	S2 tox
CCN(C(=O)c1cc2c(s1)-c1ccccc1OC2)c1cc(Cl)ccc1OC	8.91µM*	-20.1%	-19.5%	i
CCc1ccc(-n2c(SCc3cccc(F)c3)nc3[nH]ncc3c2=O)cc1	?	?	20µM*	?
CCc1ccc(OCc2ccccc2C(=O)Nc2ccc3nc(C)cc(N)c3c2)cc1	3.98µM*	17.2µM*	3.98µM*	.
CC(C)C[C@H]1CN([C@@H](CC(C)C)CN2CCC[C@@H]2CN2C(=S)NC[C@@H]2Cc2ccc(O)cc2)C(=S)N1CC1CCCCC1	?	0.0%	-55.3%	31.6µM*
COc1ccc(CN2CC[C@H]3C=CC[C@@H](C(=O)NC4CCCCC4)[C@H]3C2=O)cc1OC	0.0%	.	56.5%	.
NC(=O)C1CCCN(Cc2ccc3c(c2)CN(Cc2ccccc2)CCO3)C1 (centres undefined)	.	.	.	i
OC(c1ccc2c(c1)CN(Cc1cccn1-c1cccnc1)CCO2)C1CCCCC1 (centres undefined)	.	.	.	i
Cc1ccc2nc(/C(C#N)=C/c3ccc(-c4cccc(Cl)c4)o3)[nH]c2c1	-0.9%	?	8.91µM*	i
S=C(Nc1cccc(Cl)c1)N(CCCN1CCCC1)Cc1cccn1Cc1ccc(Cl)cc1	?	31.6µM*	25.1µM*	28.2µM*
CCOC(=O)c1ccc(N2C(=O)c3n[nH]c(-c4ccco4)c3C2c2ccc(O)c(OCC)c2)cc1 (centres undefined)	15.8µM*	?	-60.7%	?
COc1ccc2ccccc2c1CN1CCCC(n2cc(C(=O)N3CCCC3)nn2)C1 (centres undefined)	.	.	.	i
Cc1c(C(=O)NCC2Cc3cccc(-c4cncnc4)c3O2)c(-c2ccccc2)nn1-c1ccccc1 (centres undefined)	.	.	.	i
Cc1[nH]n(-c2ccccc2)c(=O)c1C(c1cc(Cl)ccc1O)c1c(C)[nH]n(-c2ccccc2)c1=O	7.94µM*	.	-61.9%	.
COc1ccc(OCCN2CCC(C(=O)NC(c3ccccn3)c3ccccc3OC)CC2)cc1 (centres undefined)	33.4%	-12.7%	-9.5%	i
COC(=O)/C=C\C(=O)OC	.	6.7%	.	i
CN(C)CCN1C(=O)C(=O)/C(=C(/O)c2ccc(S(=O)(=O)N3CCOCC3)cc2)C1c1ccc(F)cc1 (centres undefined)	-4.2%	1.2%	12.6µM*	i
COc1ccc(S(=O)(=O)NCCc2ccc(F)cc2)cc1	-5.8%	-6.7%	-15.9%	i
CC(C)Cc1ccc(C(C)C(N)=NCCc2ccccc2)cc1 (centres undefined)	?	?	17.8µM*	?
NC(=O)N[C@@H](CCC(=O)O)C(=O)O	.	-3.8%	.	i
O=C(c1ccc2c(=O)n(-c3ccccc3)c(=O)[nH]c2c1)N1CCN(Cc2cccs2)CC1	28.4%	.	8.8%	.
COc1cc(C)c(CN2CCc3nnc(C(C)NC(=O)c4cc(F)ccc4F)n3CC2)cc1C (centres undefined)	.	.	.	i
CCCCCCOC(=O)C[N+](C)(C)CCOC1CC2CCC1(C)C2(C)C (centres undefined)	-0.5%	-6.5%	-10.6%	i
O=C(NC(NC(=S)Nc1ccccc1)C(Cl)(Cl)Cl)c1cccc(Cl)c1 (centres undefined)	4.47µM*	?	12.6µM*	i
CCOc1cc(C(c2c(C)[nH]n(-c3ccccc3)c2=O)c2c(C)[nH]n(-c3ccccc3)c2=O)ccc1O	11.2µM*	?	8.91µM*	.

Screens (PubChem)
